11 compounds from PubChem BioAssay (Tox21) can be followed below.

Where “and” joins values, the source holds several entries; their conditions need not be identical. Equal entries are not always repeated. Records with an inconclusive call do not appear. The source holds several records for some structures; these can differ, active in one and inactive in another. Calls of active or inactive are those of the source. Unless noted, calls follow the shape of the dose curve; as a rule, active = well fitted curve in the direction sought with a large enough effect in the repeat runs; inconclusive = weak or mixed curves; inactive = no such curve, though single readings can be large; an effect the other way counts as inactive or inconclusive.

The nature of experiment [1]: qHTS assay for small molecules that induce genotoxicity in human embryonic kidney cells expressing luciferase-tagged ATAD5 (AID 651632). Also: nearly all actives have a fitted effect of over 15% in size. Also: potency is read from the fitted curve at half-maximal effect. The essentials:
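Cells were seeded at 2,000 per well, dosed with compound, and incubated 16 hr at 37C in 5% CO2. Luciferase activity was then quantified after a 30 min room-temperature incubation with Amplite.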
In general terms: qHTS replaces the single test concentration by a dilution series.

A short description of experiment [2]: qHTS assay for small molecule agonists of the p53 signaling pathway - cell viability (AID 651633; calls by dose curve; also: nearly all actives have a fitted effect of over 30% in size; also: potency is read from the fitted curve at half-maximal effect). The essentials:
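p53RE-bla cells, seeded at 4,000 per well and rested 5 h at 37 C/5% CO2, received compounds in DMSO for 16 h at 37 C. CellTiter-Glo was then added, and luminescence was read after 30 min at room temperature to gauge cytotoxicity.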

Experiment [3] can be described thus: qHTS assay for small molecule disruptors of the mitochondrial membrane potential - cell viability (AID 720634; calls by dose curve; also: nearly all actives have a fitted effect of over 20% in size; also: potency is read from the fitted curve at half-maximal effect). The gist of the method:
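Cytotoxicity was measured by ATP quantitation in HepG2 wells that had first been treated with compound for 1 hr and stained with m-MPI dye; CellTiter-Glo incubation was 30 min at room temperature.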

A short description of experiment [4]: qHTS assay for small molecule disruptors of the mitochondrial membrane potential (AID 720635). Also: potency is read from the fitted curve at half-maximal effect. The gist of the method:
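HepG2 cells (2,000/well) attached overnight at 37C, then took compound for 1 hr at 37C, 5% CO2. Mito-MPS dye was added for 30 min; fluorescence was read at 490/535 nm (monomers) and 540/590 nm (aggregates).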

Experiment [5] is described as follows: qHTS assay to test for compound auto fluorescence at 590 nm (red) in HepG2 cells (AID 720674). The gist of the method:
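Rose Bengal sodium served as the red fluorophore standard. HepG2 monolayers (overnight attachment, MEM with 10% FBS) were exposed to test compounds for 1 hr at 37 C and read at Ex 540/Em 590 nm.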

Experiment [6] can be described thus: qHTS assay to test for compound auto fluorescence at 535 nm (green) in HepG2 cells (AID 720675).
The nature of experiment [7]: qHTS assay to test for compound auto fluorescence at 460 nm (blue) in HEK293 cells (AID 720678). The essentials:
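Blue read-out at excitation 405 nm and emission 460 nm follows overnight compound exposure of HEK293 cells at 37C in 5% CO2. Activity is given as auto fluorescence equivalency to triamterene.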

Experiment [8] is described as follows: qHTS assay to test for compound auto fluorescence at 590 nm (red) in HEK293 cells (AID 720679). The gist of the method:
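Red channel, Ex/Em 540/590nm; signal expressed as equivalency to Rose Bengal sodium. HEK293, 2,000 cells/well, 10% dialyzed FBS; 23 nL compound pinned after 4-5 hr attachment; overnight 37C/5% CO2 before reading.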

The nature of experiment [9]: qHTS assay to test for compound auto fluorescence at 535 nm (green) in HEK293 cells (AID 720680).
Experiment [10] can be described thus: qHTS assay to test for compound auto fluorescence at 460 nm (blue) in HEK293 cell free culture (AID 720681). The essentials: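 Test compounds were pinned into cell-free culture medium (DMEM with 10% FBS) and fluorescence was read directly at Ex/Em 405/460 nm. Signals were expressed as fluorescence equivalents of triamterene, with DMSO vehicle as control.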
The nature of experiment [11]: qHTS assay to test for compound auto fluorescence at 535 nm (green) in HEK293 cell free culture (AID 720682). The gist of the method: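 Steps: dispense DMEM/10% FBS into empty wells; pin in compound or DMSO; measure fluorescence at 485/535 nm. Values are fluorescein equivalents.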
A short description of experiment [12]: qHTS assay to test for compound auto fluorescence at 590 nm (red) in HEK293 cell free culture (AID 720683). The gist of the method: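 Tox21 10K library compounds were pinned into cell-free DMEM with 10% FBS and fluorescence was read at excitation 540 nm. Activity is expressed as Rose Bengal sodium equivalency.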
A short description of experiment [13]: qHTS assay to test for compound auto fluorescence at 590 nm (red) in HepG2 cell free culture (AID 720684). The essentials:
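Readout: intrinsic compound fluorescence at 590 nm emission after 540 nm excitation, scaled to Rose Bengal sodium. Matrix was cell-free MEM with 10% FBS; DMSO vehicle wells served as control.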

A short description of experiment [14]: qHTS assay to test for compound auto fluorescence at 460 nm (blue) in HepG2 cell free culture (AID 720685). The essentials: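 Cell-free plates of MEM plus 10% FBS received 23 nL compound or DMSO vehicle; blue-channel (405/460 nm) intensity scored against triamterene as reference fluorophore.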
A short description of experiment [15]: qHTS assay to test for compound auto fluorescence at 535 nm (green) in HepG2 cell free culture (AID 720686).
A short description of experiment [16]: qHTS assay to test for compound auto fluorescence at 460 nm (blue) in HepG2 cells (AID 720687). The essentials: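 Cells (2,000/well in MEM with 10% FBS) attached overnight at 37 C, then were exposed to compound or DMSO for 1 hr at 37 C, 5% CO2. Fluorescence read at Ex/Em 405/460 nm, expressed as triamterene-equivalent signal.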
Experiment [17] in a line: qHTS assay for small molecules that induce genotoxicity in human embryonic kidney cells expressing luciferase-tagged ATAD5 - cell viability (AID 651634; calls by dose curve; also: nearly all actives have a fitted effect of over 25% in size). The gist of the method: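 Cells (HEK293T, luciferase-tagged ATAD5) are seeded at 2,000 per well, dosed with compound or DMSO vehicle, and incubated 15.5 hr at 37C and 5% CO2. CellTiter-Fluor is added for 30 min before fluorescence is measured.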

The target of experiment [18] is Glucocorticoid receptor (Homo sapiens) (UniProt P04150). The experiment is described as follows: qHTS assay to identify small molecule agonists of the glucocorticoid receptor (GR) signaling pathway (AID 720691; active = well fitted activation curve with a large enough effect in the signal ratio in the repeat runs, not every such curve was filed as active; the % refers to the signal ratio). The gist of the method:
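Steps: seed GR-bla HeLa cells, incubate 4 h at 37 C/5% CO2; pin-transfer DMSO-dissolved compounds; incubate 18 h at 37 C; add LiveBLAzer B/G FRET substrate; after 2 h at room temperature, measure fluorescence.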

Experiment [19] has the same target. The experiment is described as follows: qHTS assay to identify small molecule antagonists of the glucocorticoid receptor (GR) signaling pathway (AID 720692; active = well fitted inhibition curve with a large enough effect in the signal ratio in the repeat runs, not every such curve was filed as active; the % refers to the signal ratio; also: potency is read from the fitted curve at half-maximal effect). The essentials:
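Antagonism was scored as loss of dexamethasone-driven (5 nM final) reporter signal in HeLa cells bearing a glucocorticoid response element–beta-lactamase construct, after 18 h compound exposure at 37 C and 2 h FRET substrate loading.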

Sequence of Glucocorticoid receptor (Homo sapiens) (P04150 whole entry, looked up): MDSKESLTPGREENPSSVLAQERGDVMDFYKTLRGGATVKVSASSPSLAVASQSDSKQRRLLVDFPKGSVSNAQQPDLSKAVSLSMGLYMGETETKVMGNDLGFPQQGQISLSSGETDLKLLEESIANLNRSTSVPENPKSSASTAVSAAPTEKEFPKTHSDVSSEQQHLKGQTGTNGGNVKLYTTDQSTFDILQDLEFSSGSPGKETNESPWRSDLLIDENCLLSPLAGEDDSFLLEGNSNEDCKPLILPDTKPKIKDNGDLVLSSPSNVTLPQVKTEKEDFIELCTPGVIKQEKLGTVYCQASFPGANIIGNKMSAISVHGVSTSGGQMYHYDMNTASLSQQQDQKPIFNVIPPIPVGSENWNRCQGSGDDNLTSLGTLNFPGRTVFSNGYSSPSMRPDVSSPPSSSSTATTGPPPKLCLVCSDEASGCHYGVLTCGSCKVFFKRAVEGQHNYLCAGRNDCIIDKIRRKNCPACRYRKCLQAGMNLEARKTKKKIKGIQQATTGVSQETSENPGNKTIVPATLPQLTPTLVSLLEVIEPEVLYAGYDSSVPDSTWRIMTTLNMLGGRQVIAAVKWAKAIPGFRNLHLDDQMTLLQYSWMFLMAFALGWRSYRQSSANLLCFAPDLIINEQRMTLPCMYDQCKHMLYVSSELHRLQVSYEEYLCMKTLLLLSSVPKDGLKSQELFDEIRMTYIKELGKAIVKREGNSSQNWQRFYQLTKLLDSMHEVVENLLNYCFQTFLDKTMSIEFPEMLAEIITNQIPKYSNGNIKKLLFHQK

`CCCCCc1cc(O)cc(O)c1`: the Potency result in experiment [1] and in experiment [2] was “inactive” in each case. For the same compound, the Potency was 61.1 µM (active) in [3]; 9.73 µM (active) and 7.7 µM (active) in experiment [4]. For the same compound, the compound was called inactive in experiment [5], in experiment [6], in [7], in experiment [8], in experiment [9] and in experiment [10]. The compound was classed as inactive in experiment [11], in [12], in [13], in experiment [14], in experiment [15] and in [16].

With `Cc1cccc(N)c1N`, the Potency result in experiment [2], in experiment [17], in experiment [3], in experiment [18] and in [19] was “inactive” each time. Besides, the Potency in experiment [4] is 21 µM (active) and 17.2 µM (active). Also, the compound was called inactive in experiment [5], in experiment [6], in experiment [7], in experiment [8], in experiment [9] and in experiment [10]. Further, the outcome in experiment [11], in [12], in [13], in experiment [14], in experiment [15] and in [16] was inactive.

`CCC(C)c1cc([N+](=O)[O-])cc([N+](=O)[O-])c1O` (centres undefined): the Potency result in experiment [1], in experiment [2], in [18] and in [19] was “inactive” each time. The Potency entry in [3] was “inactive and 1.22 µM (active)”; in experiment [4], “inactive and 344 nM (active)”. Also, the compound was classed as inactive in [5], in experiment [7], in [8], in experiment [9], in [10] and in experiment [11]. Moreover, the compound was classed as inactive in experiment [12], in experiment [13], in [14], in [15] and in experiment [16].

With `C=CCc1ccc(OC)cc1`, the Potency entry in experiment [2], in experiment [17] and in [3] was “inactive” throughout. Further, the compound was called inactive in experiment [5], in experiment [6], in experiment [7], in experiment [8], in experiment [9] and in experiment [10]. Besides, the compound was classed as inactive in experiment [11], in [12], in experiment [13], in experiment [14], in experiment [15] and in experiment [16].

For `O=C(Nc1ccc(Br)cc1)c1cc(Br)cc(Br)c1O`, the Potency in experiment [2] is 944 nM (active) and 1.08 µM (active) and 2.17 µM (active); in experiment [4] it was 1.88 µM (active) and 543 nM (active) and 545 nM (active). Besides, the Potency entry in experiment [3] and in experiment [18] was “inactive” in each case. Further, the result in experiment [5], in experiment [6], in experiment [7], in experiment [8], in experiment [9] and in experiment [10] was inactive. In addition, the result in experiment [11], in experiment [13], in [14] and in experiment [16] was inactive.

In the case of `O=P(Oc1ccccc1)(Oc1ccccc1)Oc1ccccc1`, the Potency entry in [2], in experiment [17], in experiment [18] and in experiment [19] was “inactive” throughout. Further, the Potency in experiment [3] was 13.6 µM (active); in [4] it was 242 nM (active) and 1.22 µM (active). Moreover, the call in experiment [5], in experiment [6], in experiment [7], in [8], in experiment [9] and in [10] was inactive. The compound was called inactive in experiment [11], in experiment [13], in experiment [14], in [15] and in experiment [16].

On to `Nc1cccnc1`, for which the Potency entry in [2], in experiment [17], in [3] and in experiment [4] was “inactive” in each case. In addition, the call in experiment [7], in experiment [8], in [9], in experiment [10], in [11] and in [13] was inactive. Moreover, the compound was classed as inactive in [14], in experiment [15] and in experiment [16].

`CN(C)c1ccc(C(=O)c2ccc(N(C)C)cc2)cc1`: the Potency is 27 µM (active) in experiment [1] and 53.9 µM (active) in [4]. Moreover, the Potency result in [2], in experiment [17] and in [18] was “inactive” throughout. The compound was classed as inactive in experiment [7], in [8], in experiment [9], in [11], in [12] and in experiment [13].

On to `N#Cc1cc(Br)c(O)c(Br)c1`, for which the Potency result in experiment [2], in experiment [17] and in experiment [18] was “inactive” throughout. The Potency is 11.7 µM (active) in [3]; 13.7 µM (active) and 4.17 µM (active) in experiment [4]. Also, the compound was classed as inactive in [5], in experiment [6], in experiment [7], in experiment [8], in experiment [9] and in [10]. Besides, the call in experiment [11], in experiment [12], in [13], in experiment [14], in experiment [15] and in [16] was inactive.

As to `CC(C)=CC1C(C(=O)OCc2coc(Cc3ccccc3)c2)C1(C)C` (centres undefined), the Potency result in experiment [1], in experiment [2], in experiment [17] and in experiment [18] was “inactive” each time. Also, the Potency in experiment [4] was 48.6 µM (active) and 61.1 µM (active); in experiment [19] it was 21.8 µM (active). Moreover, the result in experiment [7], in [8], in [9], in [10], in experiment [11] and in experiment [12] was inactive. Further, the compound was classed as inactive in [13], in experiment [14], in experiment [15] and in experiment [16].

With `CC(C)Oc1cc(-n2nc(C(C)(C)C)oc2=O)c(Cl)cc1Cl`, the Potency entry in [2], in [17] and in [18] was “inactive” throughout. Also, the Potency is 12 µM (active) and 54.5 µM (active) in experiment [3]; 24 µM (active) and 43.3 µM (active) in [4]. Also, the outcome in experiment [6], in experiment [7], in [8], in experiment [9], in experiment [10] and in [11] was inactive. Moreover, the compound was classed as inactive in experiment [12], in experiment [13], in experiment [14] and in [16].
